# From PubChem BioAssay (NCATS)
# Inconclusive results are not listed. Where a call stands in place of a potency, no number is given. Values without a mark were called inactive. Activity calls are given as the source filed them. Calls follow the shape of the dose curve; as a rule, active = well fitted inhibition curve with a large enough effect; inconclusive = small, poorly fitted or top-dose-only effect; inactive = flat fitted curve, though single readings scatter. Non-standard residues stand in square brackets, D forms with d. Residues, ends and D or L forms follow the SMILES beside them. Orn = NCCC[C@H](N)C(=O)O
# Test: P-glycoprotein substrates identified in KB-8-5-11 adenocarcinoma cell line, qHTS therapeutic library screen (AID 1346987); also: nearly all actives have a fitted effect of over 65% in size; as to activity change, negative = cytotoxicity: series mostly up to about 44 µM
# Method in brief: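 Steps: plate 500 KB-8-5-11 cells/well in DMEM + 10% FCS (colchicine removed); pin compounds in dose-response; incubate 72 h, 37 degree C, 5% CO2; add CellTiter-Glo, 5 min; read luminescence.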
# Potency is read from the fitted curve at half-maximal effect.
smiles,measurement,value
CC[C@H]1OC(=O)[C@H](C)[C@@H](O[C@H]2C[C@@](C)(OC)[C@@H](O)[C@H](C)O2)[C@H](C)[C@@H](O[C@@H]2O[C@H](C)C[C@H](N(C)C)[C@H]2O)[C@@](C)(O)C[C@@H](C)[C@@H]2N[C@@H](COCCOC)OC([C@H]2C)[C@]1(C)O,Potency,inactive
CCOC(=O)[C@H]1O[C@@H]1C(=O)N[C@@H](CC(C)C)C(=O)NCCC(C)C,Potency,inactive
CO[C@@H]1COCC[C@@H]1N[C@@H]1CC[C@@](C(=O)N2CCc3ncc(C(F)(F)F)cc3C2)(C(C)C)C1,Potency,inactive
CC1(C)C(=O)N2c3ccccc3[C@]3(CC(n4cnc5ccccc5c4=O)C(=O)O3)[C@H]2N1O (stereo partly drawn),Potency,inactive
OCCc1ccc(O[C@@H]2O[C@H](CO)[C@@H](O)[C@H](O)[C@H]2O)c(O)c1,Potency,inactive
CC(/C=C/C1(O)C(C)(C)CC(O)CC1(C)O)OC1OC(CO)C(O)C(O)C1O (stereo not drawn),Potency,inactive
C=C1CC23CC1(O)CCC2C1=CC2OC(=O)C(C)(C2O)C1C3C(=O)O (stereo not drawn),Potency,inactive
Cc1nc2c(-c3cnc(N)nc3)nc(N3CCOCC3)nc2n1C(C)C,Potency,259 nM (active)
CO[C@H]1C=C2C(CC[C@H](O[C@@H]3O[C@H](CO)[C@@H](O)[C@@H](O)[C@H]3O)C2(C)C)[C@]2(C)CC[C@]3(C)C([C@H](C)C(O)C(C=C(C)C)O[C@@H]4O[C@H](CO)[C@@H](O)[C@@H](O)[C@H]4O)CC[C@@]3(C)C12 (stereo partly drawn),"activity change, negative = cytotoxicity",0.439% [at 9.29 µM]
C[C@H]1C[C@H]2[C@@H]3CCC4=CC(=O)C=C[C@]4(C)[C@@]3(F)[C@@H](O)C[C@]2(C)[C@@]1(O)C(=O)COP(=O)(O)O,Potency,inactive
CCOC(=O)c1ccnc(CNCC(=O)N(CC)CCN(C)C)c1,Potency,inactive
O=C1N(CC2CCCCN2)CCN1c1ccccc1 (stereo not drawn),Potency,inactive
C=CC1(C)C=C2C(=O)CC3C(C)(C)CCCC3(C(=O)O)C2(O)CC1 (stereo not drawn),Potency,inactive
C/C=C(\C)C(=O)O[C@@H](C)[C@H]1CC[C@]2(O)C3CCC4C[C@@H](OC5CC(OC)C(OC6CC(OC)C(OC7CC(OC)C(OC8OC(C)C(OC9OC(CO)C(O)C(O)C9O)C(OC)C8O)C(C)O7)C(C)O6)C(C)O5)CC[C@]4(C)C3[C@H](O)[C@@H](O)[C@]12C (stereo partly drawn),"activity change, negative = cytotoxicity",2.39% [at 9.29 µM]
CC(CCC1(O)OC2CC3C4CCC5CC(O[C@@H]6O[C@H](CO)[C@@H](O)[C@H](O)[C@H]6O[C@@H]6OC[C@@H](O)[C@H](O)[C@H]6O)C(O)CC5(C)C4CCC3(C)C2C1C)CO[C@@H]1O[C@H](CO)[C@@H](O)[C@H](O)[C@H]1O (stereo partly drawn),outcome,inactive [at 9.29 µM]
CC(C)C[C@@H]1NC(=O)[C@H](CCCN)NC(=O)[C@H](C(C)C)NC(=O)[C@@H]2CCCN2C(=O)[C@@H](Cc2ccccc2)NC(=O)[C@H](CC(C)C)NC(=O)[C@H](CCCN)NC(=O)[C@H](C(C)C)NC(=O)[C@@H]2CCCN2C(=O)[C@@H](Cc2ccccc2)NC1=O (cyclo(V[Orn]L[dF]PV[Orn]L[dF]P)),Potency,inactive
Cc1nnc(C(C)C)n1C1CC2CCC(C1)N2CC[C@H](NC(=O)C1CCC(F)(F)CC1)c1ccccc1 (stereo partly drawn),Potency,inactive
O=C1[C@H](O[C@@H]2O[C@H](CO)[C@@H](O)[C@H](O)[C@H]2O)Oc2ccccc2N1O,Potency,inactive
CC1CCC2(O1)C(C)(C)CC(O[C@@H]1O[C@H](CO[C@@H]3OC[C@](O)(CO)[C@H]3O)[C@@H](O)[C@H](O)[C@H]1O)CC2(C)O (stereo partly drawn),Potency,inactive
CC(C)CC(=O)OC[C@H]1O[C@@](COC(=O)CC(C)C)(O[C@H]2O[C@H](CO)[C@@H](O)[C@H](O)[C@H]2O)[C@@H](OC(=O)CC(C)C)[C@@H]1OC(=O)CC(C)C,Potency,inactive
COc1c2c(c(C)c3c1C(=O)OC3)OC1(C)CC(O)C3(O)C(C)(C)OC(=O)CCC3(C)C1C2 (stereo not drawn),Potency,inactive
C[C@]1(O)CC[C@@H]2C(C(=O)O)=CO[C@@H](O[C@@H]3O[C@H](COC(=O)c4ccc(O)cc4)[C@@H](O)[C@H](O)[C@H]3O)[C@@H]21,Potency,inactive
C=C1C2(CCC(=O)OC2(C)C)CC(OC(=O)/C(C)=C/C)C2(C)C13OC14C(=O)OC(C)(C(=O)C12C(=O)OC4C)C3OC(C)=O (stereo not drawn),Potency,inactive
C=C(C)[C@@H](C)[C@H]1O[C@]23C[C@]4(CO2)C(CCC2[C@@]5(C)CC[C@H](O[C@@H]6OC[C@H](O)[C@H](O[C@@H]7O[C@H](CO)[C@@H](O)[C@H](O)[C@H]7O)[C@H]6O[C@@H]6O[C@@H](CO)[C@H](O)[C@H]6O)C(C)(C)C5CC[C@]24C)C3[C@@](C)(O)[C@@H]1OC(C)=O (stereo partly drawn),"activity change, negative = cytotoxicity",4.3% [at 9.29 µM]
COC(=O)C1=C[C@@H](O)[C@@H](O)[C@H](O[C@@H]2O[C@H](COC(=O)/C=C/c3ccccc3)[C@@H](O)[C@H](O)[C@H]2O)C1,Potency,inactive
COc1c(OC2OC(CO)C(O)C(O)C2O)ccc(O)c1C(=O)OCc1ccccc1O[C@@H]1O[C@H](CO)[C@@H](O)[C@H](O)[C@H]1O (stereo partly drawn),Potency,inactive
C=C1C(=O)O[C@H]2[C@H]1[C@@H](OC(=O)C(C)CO)C[C@@]1(C)[C@H](O)CCC(=O)[C@H]21 (stereo partly drawn),Potency,inactive
CC[C@H]1OC(=O)[C@H](C)[C@@H](O[C@H]2C[C@@](C)(OC)[C@@H](O)[C@H](C)O2)[C@H](C)[C@@H](O[C@@H]2O[C@H](C)C[C@H](N(C)C)[C@H]2O)[C@](C)(O)C[C@@H](C)/C(=N\OCOCCOC)[C@H](C)[C@@H](O)[C@]1(C)O,Potency,inactive
